# From article PMC5540273 (PLoS ONE, 2017)
# System: STK16
# Details: concentration: 1 μM, replicates: in singlicate; n = 1
# 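Also: KINOMEscan kinase panel screen.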
row,SMILES,%Inh
1,O=C(Nc1n[nH]c2nc(-c3nccs3)c(Br)cc12)C1CCCC1 [SB-742609],0%
2,CC1=C(C(=O)Nc2cc3cn[nH]c3cc2F)C(c2ccc(C(F)(F)F)cc2)CC(=O)N1 (stereo not shown) [GSK429286],14%
3,Cl.O=C(Nc1cccc(-c2nn3ncccc3c2-c2ccnc(Nc3cccnc3)n2)c1)c1c(F)cccc1F [GSK312879],3%
4,Cc1ccc(NC(=O)Nc2cccc(Cl)c2)cc1-c1ccc(C(=O)Nc2ccncc2)cc1 [GSK1398468],9%
5,CC(=O)Nc1nc2cnc(Nc3cc(NC(=O)c4cccc(CCC#N)c4)ccc3C)nc2s1,17%
6,COc1cccc(NC(=O)NC2CCN(c3ccnc(Nc4ccc(F)cc4)n3)C2)c1 (stereo not shown) [GSK1379721],16%
7,CS(=O)(=O)c1ccc(-c2nc3n(c2-c2ccncc2)CCC3)cc1 [SKF-105942],96.8%
8,CCCc1ccc(S(=O)(=O)NC2CCN(c3ccnc(Nc4ccc(F)cc4)n3)C2)cc1 (stereo not shown) [GSK1379715],6%
9,O=S(=O)(c1ccc(-c2ccnc3[nH]ccc23)cc1)N1CCCC1 [GSK846226],67%
10,Cc1ccc(NC(=O)Nc2cc(C(C)(C)C)nn2-c2ccccc2)cc1 [GSK1014915],0%
11,CN(C)CCN(C)C(=O)c1cc(-c2ccncc2)c(-c2ccc(Cl)c(O)c2)o1.Cl.Cl [SB-710397],4%
12,O=C(O)COc1ncnc2cc(-c3ccc4[nH]ncc4c3)sc12,12%
13,Cc1cccc(-c2nc(C)cc(Nc3ccncc3)n2)n1 [GSK257997],2%
14,O=C(Nc1n[nH]c2nc(-c3nccs3)c(Br)cc12)C1CC1 [SB-742251],61%
15,Nc1nc(-c2nccs2)c(-c2ccnc3ccccc23)s1 [GW693542],32%
16,CC(C)(C)c1ccc(C(=O)Nc2cn3cc(-c4cccnc4)ccc3n2)cc1,27%
17,Cn1ccc2ncnc(Oc3ccc(NC(=O)Nc4ccccc4)cc3)c21,9%

row,SMILES,%Inh
1,Cl.c1ccc(-c2n[nH]cc2-c2ccnc(-c3ccc(CN4CCOCC4)cc3)c2)nc1 [GW776245],17%
2,COc1cc2ncn(-c3cc(OCC4CCCO4)c(C(N)=O)s3)c2cc1OC (stereo not shown) [GSK204607],5%
3,COc1ccc(C2=C(Nc3cccc(C(=O)O)c3)C(=O)NC2=O)cc1 [SB-390765],10%
4,Fc1cc(Cl)ccc1Nc1ccnc2cc(-c3ccc(CN4CCCCC4)o3)ccc12 [GW560116],1%
5,O=c1cc(N2CCOCC2)nc2n(Cc3cccc(Cl)c3Cl)ccn12 [GSK2286295],5%
6,O=C(Nc1ccccc1)Nc1cccc(Oc2ccc3nccn3n2)c1,0%
7,Nc1ncnc2[nH]c(-c3ccccc3)nc12 [AH5015],0%
8,Cc1cccc(-c2nc(-c3ccc(S(C)(=O)=O)cc3)sc2-c2ccnc(NCCc3ccccc3)c2)c1,13%
9,O=C(Nc1n[nH]c2cc(-c3cccc(F)c3F)ccc12)C1CC1 [SB-733894],12%
10,CN1C(=O)C(Nc2ccc(Cl)c(C(=O)O)c2)=C(c2ccc(Cl)cc2)C1=O [SB-404290],0%
11,Cn1cncc1-c1ccc2ncnc(Nc3ccc(OCc4ccccc4)cc3)c2c1 [GW320571],5%
12,Cn1ccc2ncnc(Oc3cccc(C(=O)Nc4ccccc4)c3)c21,0%
13,Fc1cc(Cl)ccc1Nc1ccnc2cc(I)ccc12 [GW551191],9%
14,COc1cc2ncnc(Nc3ccc4nc(-c5ccccc5)[nH]c4c3)c2cc1OC.Cl [GW282450],19%
15,COc1cccc(-c2cc(-c3c[nH]nc3-c3ccccn3)ccn2)c1 [GW680338],8%
16,COc1ccc(CNC(=O)NC2CCN(c3ccnc(Nc4cc(OC)c(OC)c(OC)c4)n3)C2)cc1 (stereo not shown) [GSK1379748],54%

# System: STK33
# Details: concentration: 1 μM, replicates: in singlicate; n = 1
row,SMILES,%Inh
1,O=C(Nc1n[nH]c2nc(-c3nccs3)c(Br)cc12)C1CCCC1 [SB-742609],0%
2,CC1=C(C(=O)Nc2cc3cn[nH]c3cc2F)C(c2ccc(C(F)(F)F)cc2)CC(=O)N1 (stereo not shown) [GSK429286],0%
3,CSc1nn2c(=O)cc(N3CCOCC3)nc2n1Cc1cccc(C(F)(F)F)c1C [GSK2363608],0%
4,Cl.O=C(Nc1cccc(-c2nn3ncccc3c2-c2ccnc(Nc3cccnc3)n2)c1)c1c(F)cccc1F [GSK312879],0%
5,Cc1ccc(NC(=O)Nc2cccc(Cl)c2)cc1-c1ccc(C(=O)Nc2ccncc2)cc1 [GSK1398468],0%
6,CC(=O)Nc1nc2cnc(Nc3cc(NC(=O)c4cccc(CCC#N)c4)ccc3C)nc2s1,0%
7,COc1cccc(NC(=O)NC2CCN(c3ccnc(Nc4ccc(F)cc4)n3)C2)c1 (stereo not shown) [GSK1379721],0%
8,CS(=O)(=O)c1ccc(-c2nc3n(c2-c2ccncc2)CCC3)cc1 [SKF-105942],0%
9,CCCc1ccc(S(=O)(=O)NC2CCN(c3ccnc(Nc4ccc(F)cc4)n3)C2)cc1 (stereo not shown) [GSK1379715],0%
10,O=S(=O)(c1ccc(-c2ccnc3[nH]ccc23)cc1)N1CCCC1 [GSK846226],0%
11,Cc1ccc(NC(=O)Nc2cc(C(C)(C)C)nn2-c2ccccc2)cc1 [GSK1014915],0%
12,CN(C)CCN(C)C(=O)c1cc(-c2ccncc2)c(-c2ccc(Cl)c(O)c2)o1.Cl.Cl [SB-710397],0%
13,O=C(O)COc1ncnc2cc(-c3ccc4[nH]ncc4c3)sc12,0%
14,Cc1cccc(-c2nc(C)cc(Nc3ccncc3)n2)n1 [GSK257997],0%
15,O=C(Nc1n[nH]c2nc(-c3nccs3)c(Br)cc12)C1CC1 [SB-742251],0%
16,Nc1nc(-c2nccs2)c(-c2ccnc3ccccc23)s1 [GW693542],0%
17,CC(C)(C)c1ccc(C(=O)Nc2cn3cc(-c4cccnc4)ccc3n2)cc1,6%

row,SMILES,%Inh
1,Cn1ccc2ncnc(Oc3ccc(NC(=O)Nc4ccccc4)cc3)c21,17%
2,Cl.c1ccc(-c2n[nH]cc2-c2ccnc(-c3ccc(CN4CCOCC4)cc3)c2)nc1 [GW776245],0%
3,COc1cc2ncn(-c3cc(OCC4CCCO4)c(C(N)=O)s3)c2cc1OC (stereo not shown) [GSK204607],0%
4,COc1ccc(C2=C(Nc3cccc(C(=O)O)c3)C(=O)NC2=O)cc1 [SB-390765],0%
5,Fc1cc(Cl)ccc1Nc1ccnc2cc(-c3ccc(CN4CCCCC4)o3)ccc12 [GW560116],0%
6,O=c1cc(N2CCOCC2)nc2n(Cc3cccc(Cl)c3Cl)ccn12 [GSK2286295],0%
7,O=C(Nc1ccccc1)Nc1cccc(Oc2ccc3nccn3n2)c1,1%
8,Nc1ncnc2[nH]c(-c3ccccc3)nc12 [AH5015],0%
9,Cc1cccc(-c2nc(-c3ccc(S(C)(=O)=O)cc3)sc2-c2ccnc(NCCc3ccccc3)c2)c1,0%
10,O=C(Nc1n[nH]c2cc(-c3cccc(F)c3F)ccc12)C1CC1 [SB-733894],0%
11,CN1C(=O)C(Nc2ccc(Cl)c(C(=O)O)c2)=C(c2ccc(Cl)cc2)C1=O [SB-404290],0%
12,Cn1cncc1-c1ccc2ncnc(Nc3ccc(OCc4ccccc4)cc3)c2c1 [GW320571],20%
13,Cn1ccc2ncnc(Oc3cccc(C(=O)Nc4ccccc4)c3)c21,7%
14,Fc1cc(Cl)ccc1Nc1ccnc2cc(I)ccc12 [GW551191],0%
15,COc1cc2ncnc(Nc3ccc4nc(-c5ccccc5)[nH]c4c3)c2cc1OC.Cl [GW282450],0%
16,COc1cccc(-c2cc(-c3c[nH]nc3-c3ccccn3)ccn2)c1 [GW680338],0%
17,COc1ccc(CNC(=O)NC2CCN(c3ccnc(Nc4cc(OC)c(OC)c(OC)c4)n3)C2)cc1 (stereo not shown) [GSK1379748],0%
